Holding throughout (experiment): NCI-60 one-dose screen, 48 h (100 = growth as untreated, 0 = no growth, -100 = all killed)
Conditions in all cases: 10 µM unless noted

The subject of assay [1] is HCT-15 colon.
Assay [2] concerns HT29 colon.
The subject of assay [3] is SNB-75 CNS.
The test system of assay [4] is SNB-19 CNS.
Assay [5] deals with U251 CNS.
Assay [6] relates to PC-3 prostate.
Assay [7] has as its system SK-MEL-5 melanoma.
In assay [8] the test system is UACC-62 melanoma.
Assay [9] has as its system LOX IMVI melanoma.
Assay [10] concerns SK-MEL-28 melanoma.
In assay [11] the test system is SK-MEL-2 melanoma.
Assay [12] has as its system EKVX NSCLC.
In assay [13] the test system is SN12C renal.
Assay [14] concerns UO-31 renal.
Assay [15] deals with TK-10 renal.
For assay [16], the system named is CAKI-1 renal.
Assay [17] deals with A498 renal.
The test system of assay [18] is CCRF-CEM leukemia.
Assay [19] relates to MOLT-4 leukemia.
Assay [20] relates to ACHN renal.

Here are results for 9 compounds from PubChem BioAssay (NCI).

This is part of a sample that, as a whole, favours compounds with a hit. Of some 83,000 tested, about 20% had one in any assay.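 Each cell line was grown in a 96-well plate and treated with one concentration of compound for 48 hours. Values below 10 were considered active.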 Unmarked numbers belong to inactive results. Calls of active or inactive are those of the source.

For the compound `CC(C)C[C@@H](C(=O)N[C@H](C(=O)OC1CCCC1)c1ccccc1)[C@H](O)C(=O)NO`, the growth in [1] was 58.4%; in assay [2], 58%; in [3], 101%; in assay [4] it was 76.2%; in assay [5], 45.7%; in assay [6], 49.6%. Moreover, the growth in [7] was 59.8%; in assay [8], 68.8%; in assay [9], 54.2%; in assay [10] it was 63.2%; in assay [11] it was 33.2%; in [12] it was 67.5%. The growth in assay [13] was 86.5%; in [14], 50.8%; in assay [15], 70.4%; in assay [16], 76.2%; in [17], 40.7%; in assay [18] it was 67.8%. In addition, the growth in assay [19] is 63.4%.

On to `CCOC(=O)c1c(C)nc2ccccc2c1/C=C/c1ccc(OC)cc1`, for which the growth is 66% in assay [1]; 73.5% in assay [2]; 76.2% in assay [3]; 75.9% in [4]; 79.8% in [5]; 60.2% in assay [6]. Also, the growth in [7] was 2.63% (active); in assay [8], 45.7%; in assay [9] it was 68.5%; in [10], 96.2%; in assay [11], 64.3%; in assay [12], 54.9%. In addition, the growth in assay [14] is 52.3%; in assay [15], 85.8%; in [20] it was 58.8%; in assay [16], 56.8%; in assay [17] it was 77.9%; in [18], 56.4%. Besides, the growth in assay [19] was 26.1%.

On to `C=C1C(=O)O[C@H]2[C@H]1CC/C(COC(=O)NCc1ccc(Cn3c(=O)sn(-c4ccc(OC)cc4)c3=O)cc1)=C\CC[C@@]1(C)O[C@@H]21`, for which the growth in [1] is 4.27% (active); in [2] it was -15.5% (active); in assay [3], 96%; in assay [4] it was 94.8%; in assay [5] it was 77.7%; in assay [6], 70.3%. The growth in [7] is 97.9%; in assay [8], 60.7%; in [9] it was 25%; in assay [10] it was 71%; in [11] it was 68.1%; in [12], 97.1%. In addition, the growth in [14] is -14.6% (active); in assay [15], 1.08% (active); in assay [20] it was -8.56% (active); in assay [16], 55.9%; in [17] it was 89.2%; in [18], -34.7% (active). Besides, in assay [19], the growth is -12.2% (active).

In the case of `Oc1c(Cl)cc(Cl)c2ccc(Cn3cc(-c4cccc(C(F)(F)F)c4)nn3)nc12`, the growth is 40.5% in assay [1]; 89.2% in [2]; 70% in assay [3]; 95.6% in [4]; 93.6% in assay [5]; 83.1% in assay [6]. The growth was 98.2% in [7]; 82.1% in assay [8]; 23.7% in assay [9]; 75.9% in assay [10]; 93.8% in [11]; 80.1% in [12]. The growth is 73.4% in assay [14]; 99.7% in [15]; 47.9% in assay [20]; 31.1% in assay [16]; 91.1% in [17]; 6.72% (active) in [18]. Moreover, the growth in assay [19] is 3.08% (active).

On to `CC/C(Cc1ccccc1)=C(\c1ccc(OCCN2CCCCCC2)cc1)c1ccc(OC(=O)NCc2ccccc2)cc1`, for which the growth in assay [1] was 9.25% (active); in assay [2], 5.23% (active); in assay [3] it was 66.4%; in assay [4], 72.5%; in assay [5], 49.6%; in assay [6], 54.8%. Besides, the growth was 72.5% in assay [7]; 75.3% in assay [8]; 4.35% (active) in assay [9]; 87.2% in assay [10]; 98.9% in [11]; 69.5% in assay [12]. Besides, the growth was 59.2% in [14]; 91.6% in assay [15]; 95% in [20]; 93.8% in [16]; 82.5% in [17]; 47.5% in assay [18]. Besides, the growth in assay [19] is 42.6%.

Regarding `CNCc1cccc2c1OCCOCCN(C)C(=O)CN(C)S(=O)(=O)c1ccc(cc1)-c1cnc(N)c(n1)C(=O)N2`, the growth in [1] was 66.3%; in [2], 11.6%; in assay [3] it was -19.2% (active); in assay [4] it was 25.5%; in [5] it was -62.3% (active); in assay [6], 57.9%. The growth in assay [7] is 55.4%; in assay [8], 4.98% (active); in assay [9], 10.3%; in assay [10], -85.8% (active); in assay [11] it was 4.91% (active); in [12] it was 41.8%. Also, the growth in assay [14] is 101%; in [15], 11.5%; in assay [16], 27.2%; in assay [17], 70.3%; in [18], -18.4% (active); in assay [19] it was -1.69% (active).

For the compound `O=C(NCc1ccccc1O)c1cccc2ccccc12`, the growth in assay [1] was 68.9%; in assay [2], 107%; in [3], 66.5%; in assay [4] it was 69.3%; in assay [5] it was 81.6%; in assay [6] it was 52.5%. In addition, the growth in assay [7] was 60.1%; in assay [8], 37.9%; in assay [9] it was 79.6%; in [10], 71.5%; in assay [11], 86.4%; in assay [12], 82.1%. The growth in assay [14] was 51.5%; in assay [15], 98.5%; in [20], 72.4%; in [16] it was 91.9%; in [17] it was 56%; in [18], 101%. The growth in assay [19] is 79%.

With `COc1ccc(C(C)=O)cc1S(N)(=O)=O`, the growth in assay [1] is 107%; in [2], 86%; in assay [3], 101%; in assay [4], 99.7%; in [5], 98.6%; in assay [6] it was 85.7%. Also, the growth is 104% in assay [7]; 94.7% in [8]; 106% in assay [9]; 106% in [10]; 87.9% in assay [11]; 106% in assay [12]. Besides, the growth in [14] was 90.7%; in assay [15], 81.4%; in [16], 93.8%; in assay [17] it was 101%; in assay [18], 96.8%; in assay [19] it was 86.4%.

Take `CNC(=O)c1c(NC(=O)c2ccc(C(C)(C)C)cc2)sc2c(CN(C)C)c(O)ccc12`: the growth was -77.3% (active) in assay [1]; 0.0225% (active) in [2]; 94.9% in assay [3]; 0.882% (active) in assay [4]; -29.9% (active) in [5]; -23.3% (active) in assay [6]. For the same compound, the growth in assay [7] was -29.5% (active); in assay [8], -85.9% (active); in assay [9], -88.5% (active); in assay [10] it was -89.1% (active); in assay [11] it was -53% (active); in [12], 63.3%. Moreover, the growth is -78.5% (active) in assay [14]; 87.5% in assay [15]; -22.3% (active) in [20]; -13.1% (active) in assay [16]; 53.1% in assay [17]; -7.61% (active) in assay [18]. The growth in assay [19] was -35.5% (active).
